Among the data in PubChem BioAssay are composite z-score values, retold here.

This experiment in a line: probe aCHRDL2 binding to arrayed compounds – biochemical, biotinylated probe, 635/667 nm fluorescence, primary screen (AID 1100). Conditions: small-molecule microarray, higher = more signal.
As to `N#Cc1ccc(NN2C(C(O)c3ccc(Br)cc3)C=CC3C(=O)N(c4ccccc4)C(=O)C32)cc1` (stereo unspecified), the composite z-score was determined as 0.905.
The figure for `CC1CC/C=C\[C@H]2OC34C=CCN(c5ccc(Cl)cc5)C(=O)[C@H]3N(C(C)CO)C(=O)[C@]4(C)C2C(=O)O1` (stereo partly specified) is 0.158; for `CO[C@H]1O[C@H](CO)[C@@H](OC(=O)Nc2ccc(Br)cc2)[C@@H]2OC(=O)[C@@H](Cc3ccccc3)C/C=C/C[C@H](Cc3ccccc3)C(=O)O[C@@H]12` it is 0.265.
The figure for `CCOC(=O)C[C@H]1[C@H](OC(=O)c2cc3ccccc3oc2=O)[C@@H](NC(=O)c2ccccc2)c2cc(OCCCO)ccc2N1C(=O)c1ccccc1` is -0.432; for `O=C1OCCC=C[C@H]2OC34C=CCN(c5ccc6ccccc6c5)C(=O)[C@H]3N(CCCO)C(=O)[C@@H]4C12` (stereo partly specified) it is 0.637; for `O=C1C2C=CC(C(O)C3CC=CCC3)N(Nc3ccccc3)C2C(=O)N1c1ccccc1` (stereo unspecified) it is 1.12.
The figure for `Cc1ccc(S[C@]2(C(=O)NC(C)C)CC(=O)N(Cc3cc(C(F)(F)F)cc(C(F)(F)F)c3)[C@@H]2c2ccc(CO)cc2)cc1` is 0.675; for `CCOC(=O)C[C@H]1[C@H](OC(=O)c2ccccc2-c2ccccc2)[C@@H](NC(=O)c2ccc3ccccc3n2)c2cc(OCCCO)ccc2N1C(=O)Cc1ccc(OC)cc1` it is -0.302; for `CC(C)c1ccc(NN2C(C(O)c3ccc(C#N)cc3)C=CC3C(=O)N(c4ccccc4)C(=O)C32)cc1` (stereo unspecified) it is 0.836.
In turn, `CCC#CCN(Cc1ccccc1Br)[C@H](/C=C/C1CC1)[C@@H](O)Cc1ccccc1` gave a composite z-score of 0.952.
Then `C=C[C@@H](OC)[C@H](OC(=O)Nc1ccc(OC)cc1)c1ccc(O)c(F)c1`, with -0.54.
